Experimental findings from PubChem BioAssay AID2685 (National Center for Advancing Translational Sciences (NCATS), 2010) are described below.

Molecules are shown by their SMILES. Among all 320,000 compounds or so, about 2,100 (0.66%) were called active. About 53% were inconclusive and are not listed. Calls follow the shape of the dose curve; as a rule, active = well fitted inhibition curve with a large enough effect in the signal ratio, with a control signal flat (not every such curve was filed as active); inconclusive = small, poorly fitted or top-dose-only effect, or effect the other way, or a change in a side signal; inactive = flat fitted curve, though single readings scatter; the % refers to the signal ratio. Only a selection was taken, and actives are over-represented in it overall.
Potency is read from the fitted curve at half-maximal effect.

A short description of the experiment: qHTS Assay for Lipid Storage Modulators in Drosophila S3 Cells.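 As to cell number change: cells counted by Cell Tracker Red CMTPX staining in the red channel.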 As to lipid storage change, negative = inhibition: % is scaled to controls: 0 for no effect and ±100 for the full control effect. To be noted: BODIPY lipid droplet fluorescence, 18-24 h, cells fed with added oleic acid; cell number change: measured here: cell count max response; series mostly up to 46.1 µM; lipid storage change, negative = inhibition: at the top concentration. In a few lines: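 Laser-scanning cytometry quantifies lipid droplet accumulation (500–530 nm total intensity; droplet/cell object ratio) in oleic acid-fed (400 uM added) Drosophila S3 cells treated with a concentration series. 20 uM Triacsin C defined 100% inhibition.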
(In general: Quantitative high-throughput screening tests each substance at several concentrations.)
As for `COc1ccc(CNC(=O)CSc2nccn(-c3ccc(F)c(F)c3)c2=O)cc1`, the cell number change is 17.2% and the lipid storage change, negative = inhibition was -25.5% [at 0.0737 µM] (inactive).
Taken in the same sequence, the figures for `O=C(CN1CCCCC1)N1N=C(c2cccs2)CC1c1cccs1` (centres undefined) were 18.5% and -0.409% (inactive).
Take `COc1ccc(S(=O)(=O)NC2CC(=O)N(c3ccc(C)c(C)c3)C2)cc1C` (centres undefined): the call was inactive.
In the case of `Cc1cc(O)cc2c1C(c1ccc(F)cc1)CC1(CC(C)(C)NC(=S)N1)O2` (centres undefined), the “lipid storage change, negative = inhibition” value was 15.9% (inactive) and the cell number change was 11.1%.
On the same counts, the results for `S=c1[nH]nc(CNc2cccc(Cl)c2)o1` are 3.6% (inactive) and 5.85%.
Taken in the same sequence, the figures for `CNC(=O)Cn1c(C)cc(=O)c2cccc(C)c21` were 10.6% (inactive) and 13.3%.
Turning to `COc1ccccc1CNCc1cc(OC)c(OC)cc1OC`, the outcome was inactive and the cell number change amounted to -2.42%.
For `COC(=O)C1=C(C)C(c2cccs2)NC(=O)N1C` (centres undefined), the “lipid storage change, negative = inhibition” value was 2.46% (inactive) and the cell number change is 10.6%.
Taken in the same sequence, the figures for `Cc1cccc(C)c1OCC(O)CNC(C)(C)C` (centres undefined) were -0.106% (inactive) and 8.88%.
Taken in the same sequence, the figures for `Cc1cccc(OCC(=O)O/N=C(\N)c2ccccn2)c1C` were -9.68% (inactive) and -6.52%.
On the same counts, the results for `Cc1ccc(S(=O)(=O)NCc2ccccc2)cc1C(=O)NCc1ccccn1` are -18% (inactive) and -8.5%.
As for `NC(=NC(=O)c1ccc(OCC(F)(F)F)nc1)c1ccc(Cl)cc1`, the “lipid storage change, negative = inhibition” value was -1.51% (inactive) and the cell number change was -16.5%.
Consider `O=C(Cn1cnc([N+](=O)[O-])n1)NCCO`, for which the “lipid storage change, negative = inhibition” value is -0.893% (inactive) and the cell number change is 0.588%.
On the same counts, the results for `Nc1[nH][nH]c(=O)c1N=Nc1cccc(Cl)c1` are 26.5% (inactive) and 1.25%.
On the same counts, the results for `O=C(NC1CCOC1)c1ccc(OC2CCN(CCc3ccccc3)CC2)cc1` (centres undefined) are -5.98% (inactive) and -24%.
Taken in the same sequence, the figures for `Cc1ccc2nc3c(cc(C(=O)NCc4ccco4)c(=N)n3Cc3ccco3)c(=O)n2c1` were -7.54% (inactive) and -5.34%.
Regarding `CCOC(=O)N1CCN(S(=O)(=O)c2ccc(C)c(C)c2)CC1`, the compound was classed as inactive.
Still for that read-out and setting: to `CC(C)Cc1nnc(NC(=O)C2CCN(C(=O)c3ccc(F)cc3)CC2)s1` belongs “inactive”.
Turning to `O=C(Oc1ccccc1/C=C\C(=O)c1cc2ccccc2o1)c1ccccc1`, the Potency was 14.6 µM (active).
In the case of `CC(NC(=O)CN(c1ccc(Cl)cc1)S(C)(=O)=O)c1ccccc1` (centres undefined), the outcome was inactive and the cell number change came to 17.6%.
Consider `O=C1Nc2ccccc2C1(O)Cc1ccccn1` (centres undefined), for which the “lipid storage change, negative = inhibition” value was -6.05% (inactive) and the cell number change is -9.38%.
Taken in the same sequence, the figures for `COCCN1Cc2cccc(C(=O)NC(C)CCc3ccco3)c2C1=O` (centres undefined) were 7.18% (inactive) and 4.03%.
For `O=C(O)c1cc2nc3c(c(C(F)(F)F)n2n1)CCCC3`, the compound was called inactive and the cell number change stood at -17.1%.
As to `O=C(CCl)N1c2ccccc2SCC1c1ccccc1` (centres undefined), the Potency was 1.03 µM (active) and the cell number change is -4.27%.
On to `Cc1ccc(S(=O)(=O)NNC(=O)C2CCN(S(=O)(=O)c3ccc(C)cc3)CC2)cc1`, for which the “lipid storage change, negative = inhibition” value is -9.5% (inactive) and the cell number change was 1.57%.
On the same counts, the results for `Cc1ccc(C(=O)Nc2cccc(C(F)(F)F)c2)cc1NC(=O)c1nccnc1N` are -14.7% (inactive) and -18.4%.
As for `CC(=O)c1nnn(-c2ccccc2C#N)c1C`, the “lipid storage change, negative = inhibition” value is -0.571% (inactive) and the cell number change was 25.6%.
As for `COc1ccccc1CNC(=O)c1oc2ccc(S(=O)(=O)N3CCOCC3)cc2c1C`, the Potency was 29.1 µM (active) and the cell number change was -8.7%.
On to `CC(C)CN(CC(C)C)C(=O)COn1nnc2ccc(S(=O)(=O)N3CCOCC3)cc21`, for which the “lipid storage change, negative = inhibition” value was 4.64% (inactive) and the cell number change is 3.81%.
Taken in the same sequence, the figures for `CCOc1ccc(NC(=O)CCC(=O)NNC(=O)Nc2ccc(Cl)cc2)cc1` were 9.1% (inactive) and 10.6%.
Turning to `Clc1ccc(OCc2nc(-c3ccncc3)no2)c(Cl)c1`, the call was inactive.
As to `O=[N+]([O-])c1ccc(N2CCOCC2)cc1NCCCO`, the outcome was inactive and the cell number change was determined as 7.85%.
As for `CN(c1ccccc1)S(=O)(=O)c1cccc(NC(=O)c2ccncc2)c1`, the “lipid storage change, negative = inhibition” value is -23.7% (inactive) and the cell number change was 0.47%.
Take `O=C(O)CCC(=O)Nc1nnc(C(F)(F)F)s1`: the Potency is 29.1 µM (active) and the cell number change amounted to -2.24%.
On the same counts, the results for `CC(=O)N1CCN(S(=O)(=O)c2cccc(C(=O)OCc3cccc(F)c3)c2)CC1` are 6.51 µM (active) and -11.8%.
Take `COCc1cc(C)nc(SCC(=O)Nc2ccccc2N2CCOCC2)c1C#N`: the Potency was 13 µM (active) and the cell number change is -22.4%.
`COC(=O)c1ccc(Cl)c(NC(=O)CN2CCN(C)CC2)c1`: the Potency is 25.9 µM (active) and the cell number change is -16%.
Regarding `CC1=C(C(=O)Nc2ccc(C)cc2)C(c2ccc(N(C)C)cc2)NC(=O)N1` (centres undefined), the “lipid storage change, negative = inhibition” value is 9.61% (inactive) and the cell number change was -1.82%.
For the compound `O=C(COc1ccc(S(=O)(=O)Nc2ccccc2)cc1)NCc1cccnc1`, the “lipid storage change, negative = inhibition” value was -1.07% (inactive) and the cell number change is -1.79%.
For `CC(C)(C)Cc1nnc(NS(=O)(=O)c2ccccc2)s1`, the compound was called inactive and the cell number change came to -0.602%.
Regarding `O=c1[nH]c(COc2ccc(Br)cc2Cl)nc2ccccc12`, the result was inactive and the cell number change was -15%.
Consider `Cc1cc(C(F)(F)F)n2ncc(C(=O)O)c2n1`, for which the Potency was 14.6 µM (active).
For the compound `CC(C)Nc1ccc(C(CC(N)=O)NC(=O)Cc2cccc3ccccc23)cc1[N+](=O)[O-]` (centres undefined), the “lipid storage change, negative = inhibition” value is -6.77% (inactive) and the cell number change was 1.26%.
Take `O=C(CSc1ncnc2c1nnn2Cc1ccccc1)NC1CCCCC1`: the “lipid storage change, negative = inhibition” value was -3.24% (inactive) and the cell number change is -19.4%.
On the same counts, the results for `CC1=C(C(=O)N2CCc3ccccc32)C2(CCC(C)CC2)OC1=O` (centres undefined) are -2.81% (inactive) and -7.54%.
